PMC12136788
Numbering of substitutions follows the chain as printed. Whole data set: some 24,000 sequences, median “enrichment r” near 0.99, cut for the highest 2% near 3.7. The list comes from a sample in which the highest values are over-represented; it also holds similar and randomly drawn sequences.

T1: UNK ZnF1-3 (human, UniProt Q9C0B0 31-174)
T1 sequence: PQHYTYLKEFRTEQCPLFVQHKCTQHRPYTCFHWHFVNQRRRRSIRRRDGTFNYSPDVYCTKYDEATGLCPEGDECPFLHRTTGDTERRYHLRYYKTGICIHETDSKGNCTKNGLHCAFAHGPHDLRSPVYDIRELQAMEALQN

B1: chr10:33190432:33190433:-_ENSG00000150093_ENST00000302278|hu_mus|hu_hu_hu_mus_True|68_98 (ssRNA)
RNA: GGGAGUUCUACAGUCCGACGAUCUACAUUUUCCAAACCUGCACAUGAAUAAAACCCUGGCCACAGAGCCCUAAAGCUACCCUACUGUGACUAAGAUGCUGCUGCUGUGAGCUUGGUGUUGCAAAAUCCGCCUGAGUAGGAUUCCAACAGAGGAUUGAGCAUCA
B2: chr6:35837335:35837336:-_ENSG00000096063_ENST00000361690|hu_mus|FALSE|FALSE (ssRNA)
RNA: GGGAGUUCUACAGUCCGACGAUCGGGCUCCUGCUCAUCCCCAGAAGGUGUAUCUGCCCGAAUGCUCUCCUCCAGCUGGGUGAUGUCCUGUCGGGUGAGUGACUGCUCUGCAGAGGAUUGGCACACCAUGGUCUCAGAGGCCGUCAACAGAGGAUUGAGCAUCA
B3: chr2:126475859:126475860:-_ENSMUSG00000027361_ENSMUST00000110424|mus_mus|FALSE|FALSE (ssRNA)
RNA: GGGAGUUCUACAGUCCGACGAUCAGUUUCUGAAGAAUUGGACAAUGGGGCAGAAGCUUCAGCUAAGGCAGCUAACGUAGCUAAUACUGACGUAGAGGAGUUUCCAAACUGAACAGCAGAUACUCCUGUUUCAUCUGUGAGGUUCAACAGAGGAUUGAGCAUCA
B4: chr17:25041749:25041750:-_ENSMUSG00000024163_ENSMUST00000117509|mus_hu|FALSE|FALSE (ssRNA)
RNA: GGGAGUUCUACAGUCCGACGAUCCGAGGGAUAGGGGCGCUUGGCCGGAGGGGGGCUGGAGGAAGAGCUGAAGAGGCGGCUGAAGAACUGCCAGAUGGUCGACUUCUUCUUCUCCUGGACGGAUGGGUGCUCUCGGGACGCUCUCAACAGAGGAUUGAGCAUCA
B5: chr17:60770872:60770873:+_ENSG00000011028_ENST00000303375|hu_hu|hu_hu_hu_mus_True|18_58 (ssRNA)
RNA: GGGAGUUCUACAGUCCGACGAUCUCUUUAAAAAAAAAAAAAAAAAGACAAACAAUAAUAGCACAUUUCGAGAAUCAUCAACUACAGUAGAGGGUCCGCUUUGAGUUUUUGUUCACAACAUUGUCCCCUGGGACACGGGGACUGCAACAGAGGAUUGAGCAUCA
B6: chr17:60770872:60770873:+_ENSG00000011028_ENST00000303375|hu_hu|hu_hu_hu_mus_True|18_88 (ssRNA)
RNA: B5 RNA with A47U, C48U, A49U, C52A, U55C, U77A, C78G, G86A
B7: chr17:60770872:60770873:+_ENSG00000011028_ENST00000303375|hu_hu|hu_hu_hu_mus_True|48_58 (ssRNA)
RNA: GGGAGUUCUACAGUCCGACGAUCUCUUUAAAAAAAAAAAAAAAAAGACAAACAAUAAUAGCACAUUUCGAGAAUCAUCAACUACAGAGAAAGGGCCGCUUUGAGUUUUUGUUCACAUCGUCCUGCACUGGGACACGGGGACUGCAACAGAGGAUUGAGCAUCA
B8: chr17:60770872:60770873:+_ENSG00000011028_ENST00000303375|hu_mus|FALSE|FALSE (ssRNA)
RNA: B7 RNA with U77A, C78G, G86A, A87U, G88A, A89G, A91G, G94U
B9: chr17:60770872:60770873:+_ENSG00000011028_ENST00000303375|hu_hu|hu_hu_hu_mus_True|1_8 (ssRNA)
RNA: GGGAGUUCUACAGUCCGACGAUCUCUUUAAAAAAAAAAAAAAAAAGACAAACAAUAAUAGCACAUUUCGAGAAUCAAGAACUACAAUAGAGGGUCCGCUUUGAGUUUUUGUUCACAUCGUCCUGCAACGCUGUCGCACCAGGACAACAGAGGAUUGAGCAUCA
B10: chr17:60770872:60770873:+_ENSG00000011028_ENST00000303375|hu_hu|hu_hu_hu_mus_True|18_48 (ssRNA)
RNA: B5 RNA with U77A, C78G, G86A, U87A, A88G, G89A, G91A, U94G
B11: chr17:60770872:60770873:+_ENSG00000011028_ENST00000303375|hu_hu|hu_hu_hu_mus_True|88_88 (ssRNA)
RNA: GGGAGUUCUACAGUCCGACGAUCUCUUUAAAAAAAAAAAAAAAAAGUUUAAAAACAAUAGCACAUUUCGAGAAUCAAGAACUACAAUAGAGGGUCCGCUUUGAGUUUUUGUUCACAUCGUCCUGCACUGGGACACGGGGACUGCAACAGAGGAUUGAGCAUCA
B12: chr17:60770872:60770873:+_ENSG00000011028_ENST00000303375|hu_hu|hu_hu_hu_mus_True|18_18 (ssRNA)
RNA: B5 RNA with U77A, C78G, G86A
B13: chr17:60770872:60770873:+_ENSG00000011028_ENST00000303375|hu_hu|hu_hu_hu_mus_True|48_48 (ssRNA)
RNA: B7 RNA with U77A, C78G, G86A
B14: chr17:60770872:60770873:+_ENSG00000011028_ENST00000303375|hu_hu|hu_hu_hu_mus_True|1_1 (ssRNA)
RNA: B9 RNA with A127C, C128U, C130G, U131G, G132A, U133C, C134A, G135C, C136G
B15: chr17:60770872:60770873:+_ENSG00000011028_ENST00000303375|hu_hu|hu_hu_hu_mus_True|48_88 (ssRNA)
RNA: B11 RNA with U87A, A88G, G89A, G91A, U94G
B16: chr13:100200933:100200934:-_ENSMUSG00000052727_ENSMUST00000064762|mus_hu|FALSE|FALSE (ssRNA)
RNA: GGGAGUUCUACAGUCCGACGAUCAGAGGUGAGUGAGGCAUAUAAGGACAUAUCUCUGGGAGGAGCAACAUCGGAUAGAGUAUCUUCUUGGAGAGGAGAAGCGAUCUGAGAAGGGGUAUGAGCAGAAGAGGUGGACGGGGAGGCCAACAGAGGAUUGAGCAUCA
B17: chr14:21343058:21343059:-_ENSMUSG00000021816_ENSMUST00000161445|perfect_dup|FALSE|FALSE (ssRNA)
RNA: GGGAGUUCUACAGUCCGACGAUCUGUAGUUUGACUUUUUCUGUACAUUCUAUAGCCUGCAUCUUGAGCUUCAUGAGCUCUAAUAAUCGAUAACAAAUUAUUGUUUUGCAAAAAUUCACACACUGCUGGAUAGUUAUAAAAAUACAACAGAGGAUUGAGCAUCA
B18: chr2:216981417:216981418:+_ENSG00000079246_ENST00000392132|hu_hu|hu_hu_hu_mus_True|58_68 (ssRNA)
RNA: GGGAGUUCUACAGUCCGACGAUCCUGAUACUGGUCCUUGCCAGCAAGGGCAUUAUCAGUGCCAUCUGUACCAAACAGGACUAAAGCAAUCUCAUCUUUGCUCUCCGAAAAUACCUGUCGUUGGACAAACAUAGUCAUCACUUUCAACAGAGGAUUGAGCAUCA
B19: chr6:40197388:40197389:+_ENSMUSG00000057716_ENSMUST00000061740|mus_mus|mus_mus_mus_hu_False|68_108 (ssRNA)
RNA: GGGAGUUCUACAGUCCGACGAUCGAGUUGUCAGUUUGGAUUUAUUCCACCUCUGUUUGGGUGCUAGUAAGAUAGAUUGUUAUUUUGGGAUUCAUGGCCUUGAAUAUCAAGAGGGAAAGGAAGAGGAUGGAAAGAGUCAAGAGUCAACAGAGGAUUGAGCAUCA
B20: 33360611_33360731_3434_3pUTR_ENSMUSG00000024378_ENSMUST00000025236|mouse|control|control (ssRNA)
RNA: GGGAGUUCUACAGUCCGACGAUCCUAUGGACUGCUAUAAGCCCUUCCCCCAGCCCCAGGUACUUUUGCAAGAGCAGAGAACGCUCUUUCACUACCAUCACCUCCCAGCCUCUGCUGGGAUACUCUGAGUUACACGUAUGGCUUCAACAGAGGAUUGAGCAUCA
B21: chr7:7679991:7679992:-_ENSG00000106399_ENST00000396682|hu_hu|hu_hu_hu_mus_False|8_8 (ssRNA)
RNA: GGGAGUUCUACAGUCCGACGAUCUGGGAUGAAUCUUUUCCAGCUUCCCCACGAAGCACACGGGCCGGUCGAUAUACUGUGGUAACAUGCUGGCGUUGACGCGCGCUUUGGGGAGCUGCAUUAUGUCCACCAUGAUUCUGCCGCCAACAGAGGAUUGAGCAUCA
B22: 142153747_142154939_927_CDS_ENSG00000109445_ENST00000262990|human|control|control (ssRNA)
RNA: GGGAGUUCUACAGUCCGACGAUCAUAAGCAUCAUACCCAGAAGCUCCAUCUCCCUCUUCACCUCCAGUCUGCCUGCCAAAUUUCAGGGAGCGUGUUGACAUGCUAAGGUCCUUAGUCUCCUGAGUUUCAUGCCCACAUUUAGGCAACAGAGGAUUGAGCAUCA

Molecular target: T1, UNK ZnF1-3
Test: nsRBNS (natural sequence RNA bind-n-seq); RBNS binding buffer (assumed for nsRBNS): 25 mM Tris pH 7.5, 150 mM KCl, 3 mM MgCl2, 0.01% Triton X-100, 500 ug/ml BSA, 20 U/ml SUPERase-In, 4 C; UNK is unkempt and MSI1 is Musashi-1; names of the RNAs are library labels; protein concentration not given here; high values mean tight binding

Compared with B1, B2 is higher in binding signal: 0.909 enrichment R for the first, 3.58 enrichment R for the second.

Compared with B3, B4 is higher in binding signal: 1.31 enrichment R for the first, 1.43 enrichment R for the second.

First: B5
Second: B6
The binding signal of the first is higher: 3.65 enrichment R for the first, 3.34 enrichment R for the second.

First: B7
Second: B8
The binding signal of the first is lower: 3.59 enrichment R for the first, 4.24 enrichment R for the second.

B9 and B10 are the same in binding signal: 3.63 enrichment R for the first, 3.63 enrichment R for the second.

Going from B11 to B12, the binding signal falls from 4.21 enrichment R to 4.15 enrichment R.

Going from B13 to B14, the binding signal falls from 3.87 enrichment R to 3.11 enrichment R.

Going from B15 to B16, the binding signal rises from 3.6 enrichment R to 3.67 enrichment R.

Going from B17 to B18, the binding signal falls from 1.03 enrichment R to 0.678 enrichment R.

First: B19
Second: B20
The binding signal of the first is higher: 2.09 enrichment R for the first, 0.77 enrichment R for the second.

Compared with B21, B22 is higher in binding signal: 0.487 enrichment R for the first, 1.39 enrichment R for the second.
